Among all 310,000 compounds or so, about 14,000 (4.5%) showed an effect of 50% or more. Effects have a minus sign here. Shown is part of a subset that was picked to be rich in strong results.
These compounds were tested against human ether-à-go-go-related gene (hERG) potassium channel (human, UniProt Q12809) (assay: primary screen, population patch clamp on CHO cells stably expressing hERG; higher = less effect of the substance).
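Further: peak tail current of the secondary pulse compared with the same well before compound.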

Chain of human ether-à-go-go-related gene (hERG) potassium channel (Q12809 whole entry, looked up): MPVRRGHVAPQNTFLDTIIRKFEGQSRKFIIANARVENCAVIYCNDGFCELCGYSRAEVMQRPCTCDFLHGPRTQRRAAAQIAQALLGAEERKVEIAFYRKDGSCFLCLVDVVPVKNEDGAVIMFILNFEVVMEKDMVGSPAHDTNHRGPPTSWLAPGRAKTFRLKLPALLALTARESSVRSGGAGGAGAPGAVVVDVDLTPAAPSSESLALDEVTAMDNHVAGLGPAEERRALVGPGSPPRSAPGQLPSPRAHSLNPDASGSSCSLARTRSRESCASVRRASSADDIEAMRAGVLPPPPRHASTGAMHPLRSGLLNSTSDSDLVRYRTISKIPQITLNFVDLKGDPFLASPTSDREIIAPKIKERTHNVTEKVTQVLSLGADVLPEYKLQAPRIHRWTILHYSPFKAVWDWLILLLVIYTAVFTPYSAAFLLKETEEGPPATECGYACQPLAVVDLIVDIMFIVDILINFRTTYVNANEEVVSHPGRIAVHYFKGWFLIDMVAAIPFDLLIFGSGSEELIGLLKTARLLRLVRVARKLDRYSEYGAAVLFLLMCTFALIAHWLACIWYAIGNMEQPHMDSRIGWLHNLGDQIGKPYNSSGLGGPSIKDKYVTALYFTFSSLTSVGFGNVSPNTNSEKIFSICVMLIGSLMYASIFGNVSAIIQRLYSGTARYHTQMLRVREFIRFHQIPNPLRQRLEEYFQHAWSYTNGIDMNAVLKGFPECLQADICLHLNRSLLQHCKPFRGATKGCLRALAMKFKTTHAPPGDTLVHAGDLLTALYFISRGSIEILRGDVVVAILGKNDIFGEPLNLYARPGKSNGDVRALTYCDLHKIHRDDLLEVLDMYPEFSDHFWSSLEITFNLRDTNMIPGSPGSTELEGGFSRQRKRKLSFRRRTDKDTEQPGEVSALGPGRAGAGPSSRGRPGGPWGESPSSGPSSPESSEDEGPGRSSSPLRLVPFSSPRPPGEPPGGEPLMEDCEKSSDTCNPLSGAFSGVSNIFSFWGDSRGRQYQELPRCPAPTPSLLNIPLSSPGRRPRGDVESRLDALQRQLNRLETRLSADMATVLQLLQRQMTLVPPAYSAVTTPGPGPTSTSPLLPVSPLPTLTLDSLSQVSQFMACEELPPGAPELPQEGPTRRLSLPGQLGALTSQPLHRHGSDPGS

Row | SMILES | hERG current change (%, negative = inhibition) at 10uM [%]
1 | COc1ccccc1C(CNC(=O)c1cccc(NS(=O)(=O)c2ccc(C)c(F)c2)c1)N1CCCC1 (centres unmarked) | -40.9
2 | Cc1occc1-c1nnc(SCCNCCO)o1.O=C(O)C(=O)O | 63.6
3 | O=S(=O)(c1ccc2c(c1)CCN2)N1CCOCC1 | -2.2
4 | CCOc1cccc(=O)c2c(C)n(CC3CCCO3)c(C)c12 (centres unmarked) | -2.39
5 | COCCN1CCN(C(=O)C2CCC(=O)N(Cc3ccccc3OC)C2)CC1 (centres unmarked) | 8.85
6 | CC(C)n1c(-c2ccco2)csc1=Nc1cccnc1 | -10.3
7 | O=C(CNC(=O)c1cccs1)NCC(=O)OCc1ccc(Cl)cc1 | -17.5
8 | O=C(CSc1ccc(Cl)cc1)N1CCC(c2nc3ccccc3s2)CC1 | -59.7
9 | COc1ccc(-c2noc(CN(C)C(=O)CCN3C(=O)[C@H]4CC=CC[C@H]4C3=O)n2)cc1 | -2
10 | CCC(C)NC(=O)CSC1=Nc2ccccc2C2=NC(CC(=O)NCc3ccccc3)C(=O)N12 (centres unmarked) | -0.668
11 | COc1ccccc1N1CCN(C(=O)CCc2nnc3ccc(N4CCCC4)nn23)CC1 | -34.1
12 | Cc1oc(-c2ccc3ccccc3c2)nc1CN(C)C(C)c1ccncn1 (centres unmarked) | -49.8
13 | Cc1ccc(C(=O)NC(=S)N2CCN(C)CC2)cc1 | -1.37
14 | O=C(COC(=O)C(Cc1ccccc1)NC(=O)c1ccc(Cl)cc1)c1ccc(Cl)cc1 (centres unmarked) | -27.3
15 | O=C(CSCC(=O)NCc1ccco1)NCc1ccco1 | -66
16 | O=C(Nc1ccnn1C1CCN(Cc2c(F)cccc2Cl)CC1)C1CCCC1 | -32.1
17 | CSc1ccccc1NC(=O)CN(C)C(C)C(=O)Nc1ccc(C#N)cc1 (centres unmarked) | -63.1
18 | CCN1CCN(CCOc2ccccc2-c2ccccc2)CC1.O=C(O)C(=O)O | -32.9
19 | O=C(Nc1cc(C(F)(F)F)ccc1N1CCOCC1)c1cnccn1 | -2.15
20 | O=C(O)c1ccc(N/N=C/c2ccc(-c3ccc(Cl)cc3Cl)o2)cc1 | 10.7
21 | Cc1ccc(C)c(S(=O)(=O)N/N=C/c2ccc(N(C)C)cc2)c1 | 16.1

Row | SMILES | hERG current change (%, negative = inhibition) at 10uM [%]
22 | CN(Cc1nc2ccc(F)cc2[nH]1)Cc1c(C(=O)N(C)C)nc2ccc(Cl)cn12 | -43.3
23 | CCN(CC(=O)NCc1ccc(Cl)cc1)C(=O)CCc1ccccc1 | -58.7
24 | O=C(Nc1ccc2c(c1)OCO2)c1ccccc1SCC(=O)N1CCCC1 | 5.23
25 | COc1ccccc1C(=O)Nc1ccnn1C1CCN(CCCc2ccccc2)CC1 | -78.3
26 | CC(C)c1ccc(C(=O)N2CCN(c3cnn(C)c(=O)c3Cl)CC2)cc1 | -64.4
27 | CCOC(=O)CSc1n[nH]c(NS(=O)(=O)c2ccccc2C(F)(F)F)n1 | -1.78
28 | O=C(Nc1ccc(N2CCCC2)c(Cl)c1)c1ccc(Br)o1 | -7.29
29 | Cc1cccn2c(=O)c3cc(C#N)c(=NC(=O)c4cccnc4)n(CC4CCCO4)c3nc12 (centres unmarked) | -51.1
30 | Cn1nc(-c2ccc(C(=O)NC3CCCCC3)cc2)c2ccccc2c1=O | -52.4
31 | COc1cc(C(=O)NC2CCCC2)c(Br)c(OC)c1OC | 7.61
32 | CC(Oc1ccc(Br)cc1)C(=O)NCC(C)(C)N1CCOCC1 (centres unmarked) | -26
33 | Cc1ccc(C)c(NC(=O)CN(C)S(=O)(=O)c2ccc(F)cc2)c1 | 3.47
34 | O=C(CSc1ncnc2ccccc12)NCc1ccc2c(c1)OCO2 | -16.9
35 | CCN(CC)CCNC(=O)c1ccc(Sc2ccc(C)cc2)c(NC(C)=O)c1 | -58.2
36 | COc1ccccc1CNC(=O)C1=C(C)C(=O)OC12CCC(C)CC2 (centres unmarked) | -2.21
37 | COc1ccc2[nH]c(C(=O)Nc3ccc(F)cc3Br)cc2c1 | 11.7
38 | CCOC(=O)C(O)(CCC(O)(C(=O)OCC)C(=O)OCC)C(=O)OCC | 5.85
39 | Cc1ccsc1-c1nc(CN(C)C(C2CC2)C2CC2)c(C)o1 | -76
40 | CC(C)CNS(=O)(=O)c1ccc(CCC(=O)N2CCCC2)cc1 | 24.4
41 | O=C(c1ccco1)N1CCN(C(=O)c2cc3sccc3n2Cc2ccccc2)CC1 | -55.6
42 | CCc1ccc(-c2nc(CN3CCC(C(=O)N4CCN(c5ccccn5)CC4)CC3)c(C)o2)cc1 | -68.5

Row | SMILES | hERG current change (%, negative = inhibition) at 10uM [%]
43 | COc1ccccc1/C=C/C(=O)N1CCC(c2ccccc2)C1 (centres unmarked) | -4.29
44 | O=C(NNc1nc(-c2ccccc2)c2cc(Br)ccc2n1)c1ccc(S(=O)(=O)N2CCCCC2)cc1 | 8.26
45 | CN1CCN(S(=O)(=O)c2ccc(NC(=O)c3ccccc3Cl)cc2)CC1 | 8.9
46 | CCOc1ccccc1Nc1nnc(SC(C)C(=O)Nc2nc(-c3ccccc3)cs2)s1 (centres unmarked) | 1.46
47 | Cc1cc(NC(=O)c2cc(CC(C)C)on2)n(-c2ccccc2)n1 | 9.57
48 | CCCSCCCNC(=O)CN1C(=O)COc2ccc(S(=O)(=O)N3CCCC3)cc21 | 2.87
49 | CN(C(=O)c1ccccc1C(=O)OCC(=O)Nc1ccc(S(N)(=O)=O)cc1)c1ccccc1 | -5.32
50 | CCN1C(=O)[C@@H]2[C@@H](c3ccc(SC4CCCCC4)c(OC)c3)N3CCC[C@@]3(C(=O)OC)[C@@H]2C1=O.O=C(O)C(F)(F)F | -56
51 | CC(NC(=O)C1CCN(S(=O)(=O)c2cc([N+](=O)[O-])ccc2Cl)CC1)c1ccccc1 (centres unmarked) | 11.5
52 | Cc1c(C)c2ccc(OCC(=O)NCCCn3ccnc3)cc2oc1=O | 14
53 | Cc1ccc2sc(N(CCN(C)C)C(=O)/C=C/c3cccs3)nc2c1C.Cl | 11.8
54 | Cc1nn(-c2ccc(Cl)cc2)c(N)c1C(O)(CSc1nccn1C)C(F)(F)F (centres unmarked) | -22.9
55 | Cc1cccc(OCC(O)CNC(=O)c2ccccc2C(=O)O)c1 (centres unmarked) | -21.2
56 | CCNC(=S)N1CCC(NC(=O)c2ccco2)CC1 | 6.16
57 | CC(C)Oc1ccc(C(CC(=O)O)NC(=O)Cc2ccc(Cl)cc2)cc1 (centres unmarked) | 24.8
58 | O=C(O)C1=CC[C@@H](c2ccc(Cl)cc2)N(S(=O)(=O)c2ccc(Cl)cc2)[C@H]1c1cccc(Cl)c1 | 25.9
59 | O=c1c2sccc2nc(SCc2cc(=O)n3ccccc3n2)n1Cc1ccccn1 | -22.3
60 | CCCCCC(=O)Nc1cccc(C2=NOC3(C2)C[C@H](C(N)=O)N(C(=O)COc2ccc(Cl)cc2)C3)c1 (some centres unmarked) | -22
61 | Cc1cc2ccccc2n1CCNC(=O)C(C)(C)C | 11.7
62 | COc1ccc(OCC(O)CNC(=O)c2ccc(OC)cc2)cc1 (centres unmarked) | 14.9
